The source of these data is PMC7862700, “An all-to-all approach to the identification of sequence-specific readers for epigenetic DNA modifications on cytosine”.

Common to all, as to assay: DAPPL (digital affinity profiling via proximity ligation, sequencing); 10 mM Tris-HCl pH 7.5, 50 mM NaCl, 1 mM DTT, 4% glycerol, room temperature, 30 min; GST-TFs on glutathione beads, 16-mer random dsDNA library, 0.1% formaldehyde crosslink after washing; high values mean tight binding
Conditions in all cases: protein: recombinant; tags: N-terminal GST; dsDNA, one strand shown

One assay addresses T1, FLI1 (Homo sapiens, UniProt Q01543 1-452).
T1 sequence: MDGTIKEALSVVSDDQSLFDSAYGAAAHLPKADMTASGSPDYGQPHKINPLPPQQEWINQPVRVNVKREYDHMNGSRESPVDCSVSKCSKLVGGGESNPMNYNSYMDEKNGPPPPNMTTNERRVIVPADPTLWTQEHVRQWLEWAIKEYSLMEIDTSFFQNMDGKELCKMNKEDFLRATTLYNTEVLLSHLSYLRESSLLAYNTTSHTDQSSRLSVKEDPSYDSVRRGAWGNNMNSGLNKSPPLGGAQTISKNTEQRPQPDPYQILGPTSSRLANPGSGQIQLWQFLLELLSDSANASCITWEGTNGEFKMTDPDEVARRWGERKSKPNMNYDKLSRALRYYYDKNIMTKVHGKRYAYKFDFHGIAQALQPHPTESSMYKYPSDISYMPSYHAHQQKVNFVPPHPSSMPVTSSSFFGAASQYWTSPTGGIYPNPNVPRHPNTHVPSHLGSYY
A digest of the protocol: (§1)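 Binding signal is each hexamer's read frequency for a factor divided by its frequency in the tag-only sample. The factors were GST-fused human transcription factors from yeast, captured on glutathione beads, DNA-barcoded and pooled with that sample. Pools were incubated with 200 nmole of a random double-stranded 16-mer DNA library in Tris/NaCl/DTT/glycerol buffer at room temperature for 30 min, then washed, crosslinked with 0.1% formaldehyde, proximity-ligated with BsaI/T4 ligase (1 h, 37 °C), PCR-amplified and sequenced on an Illumina NextSeq500.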

A further assay concerns the target T2, ELK1 (Homo sapiens, UniProt P19419 1-428).
T2 sequence: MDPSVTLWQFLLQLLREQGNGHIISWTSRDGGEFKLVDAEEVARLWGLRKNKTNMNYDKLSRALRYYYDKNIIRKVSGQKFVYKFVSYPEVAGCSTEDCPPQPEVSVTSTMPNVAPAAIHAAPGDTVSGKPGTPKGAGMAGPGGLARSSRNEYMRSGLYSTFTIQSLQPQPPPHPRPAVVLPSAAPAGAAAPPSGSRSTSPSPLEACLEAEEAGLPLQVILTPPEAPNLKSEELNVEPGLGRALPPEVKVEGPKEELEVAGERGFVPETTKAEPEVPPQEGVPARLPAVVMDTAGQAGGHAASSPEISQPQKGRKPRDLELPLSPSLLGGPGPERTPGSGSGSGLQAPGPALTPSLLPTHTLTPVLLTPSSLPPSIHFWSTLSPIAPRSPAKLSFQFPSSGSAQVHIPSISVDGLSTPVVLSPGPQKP
A digest of the protocol: as §1

A further assay addresses T3, GABPA (Homo sapiens, UniProt Q06546 1-454).
T3 sequence: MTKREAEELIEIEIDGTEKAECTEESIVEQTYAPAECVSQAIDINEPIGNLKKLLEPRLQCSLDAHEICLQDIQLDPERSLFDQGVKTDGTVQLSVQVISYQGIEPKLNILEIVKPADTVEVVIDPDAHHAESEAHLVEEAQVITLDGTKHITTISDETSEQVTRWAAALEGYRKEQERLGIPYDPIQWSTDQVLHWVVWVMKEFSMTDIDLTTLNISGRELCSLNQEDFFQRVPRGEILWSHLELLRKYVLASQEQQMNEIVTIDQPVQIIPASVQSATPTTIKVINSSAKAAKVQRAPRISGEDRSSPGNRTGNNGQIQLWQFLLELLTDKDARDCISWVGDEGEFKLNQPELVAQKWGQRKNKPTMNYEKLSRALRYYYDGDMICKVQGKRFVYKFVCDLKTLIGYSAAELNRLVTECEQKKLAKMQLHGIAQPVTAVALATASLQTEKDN
A digest of the protocol:
as §1

The next assay addresses T4, ERG (Homo sapiens, UniProt P11308 1-479).
T4 sequence: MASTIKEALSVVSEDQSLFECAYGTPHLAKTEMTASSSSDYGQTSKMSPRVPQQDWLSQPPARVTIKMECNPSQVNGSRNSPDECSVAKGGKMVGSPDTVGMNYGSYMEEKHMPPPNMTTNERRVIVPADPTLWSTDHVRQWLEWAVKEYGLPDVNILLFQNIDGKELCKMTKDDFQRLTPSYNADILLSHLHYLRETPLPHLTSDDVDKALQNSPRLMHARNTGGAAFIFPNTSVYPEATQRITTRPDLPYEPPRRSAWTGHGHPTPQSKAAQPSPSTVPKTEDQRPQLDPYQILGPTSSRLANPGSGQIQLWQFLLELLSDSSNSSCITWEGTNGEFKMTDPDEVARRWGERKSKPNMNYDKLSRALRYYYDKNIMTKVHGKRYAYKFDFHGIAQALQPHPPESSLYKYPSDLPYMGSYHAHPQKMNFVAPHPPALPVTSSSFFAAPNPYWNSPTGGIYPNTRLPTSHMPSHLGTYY
A digest of the protocol:
as §1

Another assay has as its target ELF1 (Homo sapiens, UniProt P32519 1-619). A digest of the protocol:
as §1

A further assay has as its target T5, EHF (Homo sapiens, UniProt Q9NZC4 1-300).
T5 sequence: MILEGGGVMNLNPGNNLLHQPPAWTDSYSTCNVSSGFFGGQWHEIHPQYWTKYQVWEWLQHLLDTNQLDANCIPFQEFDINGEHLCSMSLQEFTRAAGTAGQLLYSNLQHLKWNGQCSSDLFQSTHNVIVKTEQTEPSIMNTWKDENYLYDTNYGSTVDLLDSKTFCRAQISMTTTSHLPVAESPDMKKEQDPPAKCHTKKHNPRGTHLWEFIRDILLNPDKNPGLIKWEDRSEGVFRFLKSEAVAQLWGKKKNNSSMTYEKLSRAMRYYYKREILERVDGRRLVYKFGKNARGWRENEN
A digest of the protocol:
as §1

Another assay has as its target SPI1 (Homo sapiens, UniProt P17947 1-270). A digest of the protocol: as §1
The target of a further assay is SPIB (Homo sapiens, UniProt Q01892 1-262). A digest of the protocol:
as §1

The next assay has as its target T6, ELK3 (Homo sapiens, UniProt P41970 1-407).
T6 sequence: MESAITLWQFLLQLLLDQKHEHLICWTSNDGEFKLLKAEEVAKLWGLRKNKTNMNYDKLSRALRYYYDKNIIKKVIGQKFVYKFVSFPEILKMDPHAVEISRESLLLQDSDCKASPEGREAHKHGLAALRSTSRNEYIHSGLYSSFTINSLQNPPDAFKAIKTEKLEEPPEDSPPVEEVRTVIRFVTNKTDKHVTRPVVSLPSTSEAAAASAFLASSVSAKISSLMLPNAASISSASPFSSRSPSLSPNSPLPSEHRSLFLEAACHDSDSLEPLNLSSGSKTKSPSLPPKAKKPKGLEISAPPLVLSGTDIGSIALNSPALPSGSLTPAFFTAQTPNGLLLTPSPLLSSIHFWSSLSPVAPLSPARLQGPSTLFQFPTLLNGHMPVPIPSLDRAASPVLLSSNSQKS
A digest of the protocol: as §1

SPIB, sequence (Q01892 whole entry): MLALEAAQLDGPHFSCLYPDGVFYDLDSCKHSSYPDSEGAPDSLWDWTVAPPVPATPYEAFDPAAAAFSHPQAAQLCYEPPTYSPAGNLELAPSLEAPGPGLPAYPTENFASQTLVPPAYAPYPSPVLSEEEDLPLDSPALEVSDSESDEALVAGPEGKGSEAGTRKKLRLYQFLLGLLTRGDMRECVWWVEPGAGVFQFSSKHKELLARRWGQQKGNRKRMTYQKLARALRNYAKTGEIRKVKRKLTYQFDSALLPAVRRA
ELF1, sequence (P32519 whole entry): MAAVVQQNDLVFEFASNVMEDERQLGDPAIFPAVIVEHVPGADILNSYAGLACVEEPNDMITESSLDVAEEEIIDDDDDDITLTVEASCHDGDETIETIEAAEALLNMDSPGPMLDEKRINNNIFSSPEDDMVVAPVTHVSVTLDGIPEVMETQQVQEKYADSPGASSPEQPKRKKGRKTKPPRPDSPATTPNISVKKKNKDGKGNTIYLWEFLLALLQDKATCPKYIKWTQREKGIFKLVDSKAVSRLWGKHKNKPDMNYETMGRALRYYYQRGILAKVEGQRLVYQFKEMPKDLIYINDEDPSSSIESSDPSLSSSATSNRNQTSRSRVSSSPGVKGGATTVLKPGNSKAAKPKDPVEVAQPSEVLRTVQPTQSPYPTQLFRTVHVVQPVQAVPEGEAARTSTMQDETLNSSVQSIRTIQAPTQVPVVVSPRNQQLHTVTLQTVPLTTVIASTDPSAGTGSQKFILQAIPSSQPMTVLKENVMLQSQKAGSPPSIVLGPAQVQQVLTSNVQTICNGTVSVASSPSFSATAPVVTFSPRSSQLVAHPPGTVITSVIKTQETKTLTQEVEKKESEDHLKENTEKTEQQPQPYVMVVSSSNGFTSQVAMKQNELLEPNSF

Consider GACTTC, for which the binding signal is 2.39 fold enrichment (6-mer frequency, TF over GST control) with FLI1; 2.65 fold enrichment (6-mer frequency, TF over GST control) with ELK1; 2.3 fold enrichment (6-mer frequency, TF over GST control) in the assay with GABPA; 2.84 fold enrichment (6-mer frequency, TF over GST control) with ERG; 2.36 fold enrichment (6-mer frequency, TF over GST control) with ELF1; 2.51 fold enrichment (6-mer frequency, TF over GST control) with EHF. Also, the binding signal was 3.04 fold enrichment (6-mer frequency, TF over GST control) with SPI1; 2.51 fold enrichment (6-mer frequency, TF over GST control) with SPIB; 2.61 fold enrichment (6-mer frequency, TF over GST control) with ELK3.
For the sequence ACCCTT, the binding signal in the assay with FLI1 was 1.3 fold enrichment (6-mer frequency, TF over GST control); with ELK1, 1.23 fold enrichment (6-mer frequency, TF over GST control); with GABPA, 1.23 fold enrichment (6-mer frequency, TF over GST control); with ERG, 1.19 fold enrichment (6-mer frequency, TF over GST control); in the assay with ELF1, 1.16 fold enrichment (6-mer frequency, TF over GST control); in the assay with EHF, 1.18 fold enrichment (6-mer frequency, TF over GST control). Moreover, the binding signal is 1.21 fold enrichment (6-mer frequency, TF over GST control) with SPI1; 1.19 fold enrichment (6-mer frequency, TF over GST control) with SPIB; 1.2 fold enrichment (6-mer frequency, TF over GST control) in the assay with ELK3.
For TCGTTT, the binding signal is 1.13 fold enrichment (6-mer frequency, TF over GST control) with FLI1; 1.21 fold enrichment (6-mer frequency, TF over GST control) in the assay with ELK1; 1.28 fold enrichment (6-mer frequency, TF over GST control) with GABPA; 1.15 fold enrichment (6-mer frequency, TF over GST control) with ERG; 1.15 fold enrichment (6-mer frequency, TF over GST control) with ELF1; 1.22 fold enrichment (6-mer frequency, TF over GST control) with EHF. Further, the binding signal with SPI1 is 1.2 fold enrichment (6-mer frequency, TF over GST control); with SPIB it was 1.18 fold enrichment (6-mer frequency, TF over GST control); in the assay with ELK3 it was 1.05 fold enrichment (6-mer frequency, TF over GST control).
In the case of CTCAAC, the binding signal with FLI1 is 1.25 fold enrichment (6-mer frequency, TF over GST control); with ELK1, 1.32 fold enrichment (6-mer frequency, TF over GST control); in the assay with GABPA, 1.33 fold enrichment (6-mer frequency, TF over GST control); with ERG, 1.24 fold enrichment (6-mer frequency, TF over GST control); with ELF1, 1.26 fold enrichment (6-mer frequency, TF over GST control); with EHF, 1.18 fold enrichment (6-mer frequency, TF over GST control). The binding signal with SPI1 is 1.18 fold enrichment (6-mer frequency, TF over GST control); with SPIB, 1.19 fold enrichment (6-mer frequency, TF over GST control); with ELK3, 1.28 fold enrichment (6-mer frequency, TF over GST control).
For the sequence TAGCTT, the binding signal is 1.18 fold enrichment (6-mer frequency, TF over GST control) with FLI1; 1.26 fold enrichment (6-mer frequency, TF over GST control) in the assay with ELK1; 1.31 fold enrichment (6-mer frequency, TF over GST control) with GABPA; 1.17 fold enrichment (6-mer frequency, TF over GST control) with ERG; 1.21 fold enrichment (6-mer frequency, TF over GST control) with ELF1; 1.21 fold enrichment (6-mer frequency, TF over GST control) with EHF. For the same sequence, the binding signal in the assay with SPI1 is 1.25 fold enrichment (6-mer frequency, TF over GST control); with SPIB, 1.29 fold enrichment (6-mer frequency, TF over GST control); with ELK3, 1.31 fold enrichment (6-mer frequency, TF over GST control).
As for CTACCT, the binding signal with FLI1 was 1.37 fold enrichment (6-mer frequency, TF over GST control); with ELK1, 1.46 fold enrichment (6-mer frequency, TF over GST control); with GABPA it was 1.35 fold enrichment (6-mer frequency, TF over GST control); in the assay with ERG, 1.43 fold enrichment (6-mer frequency, TF over GST control); with ELF1 it was 1.35 fold enrichment (6-mer frequency, TF over GST control); in the assay with EHF, 1.46 fold enrichment (6-mer frequency, TF over GST control). Further, the binding signal with SPI1 was 1.45 fold enrichment (6-mer frequency, TF over GST control); with SPIB, 1.4 fold enrichment (6-mer frequency, TF over GST control); with ELK3, 1.44 fold enrichment (6-mer frequency, TF over GST control).
Turning to TGAACA, the binding signal with FLI1 is 1.25 fold enrichment (6-mer frequency, TF over GST control); in the assay with ELK1, 1.23 fold enrichment (6-mer frequency, TF over GST control); in the assay with GABPA it was 1.18 fold enrichment (6-mer frequency, TF over GST control); with ERG, 1.21 fold enrichment (6-mer frequency, TF over GST control); with ELF1 it was 1.26 fold enrichment (6-mer frequency, TF over GST control); with EHF it was 1.27 fold enrichment (6-mer frequency, TF over GST control). Further, the binding signal with SPI1 is 1.14 fold enrichment (6-mer frequency, TF over GST control); in the assay with SPIB it was 1.23 fold enrichment (6-mer frequency, TF over GST control); in the assay with ELK3, 1.33 fold enrichment (6-mer frequency, TF over GST control).
